The values below come from PubChem BioAssay (NCI).

About 79,000 compounds went through this panel and 15% of them were active in at least one assay; those are over-represented in the sample as a whole. A number with no mark means an inactive call. Active and inactive are the calls of the source. Rule as the data show it: active = growth inhibition above about 70%; inactive = the rest.

A short description of assay [1]: NCI Yeast Anticancer Drug Screen. Data for the rad50 strain (AID 155).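 Also: 0% = growth of vehicle-only cultures of the same strain.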 The settings on record: S. cerevisiae rad50 strain growth inhibition, hits give high values. The method in brief:
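Yeast carrying a defined DNA repair defect were exposed to test compounds, and growth was compared with vehicle-treated controls to give percent inhibition.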

The nature of assay [2]: NCI Yeast Anticancer Drug Screen. Data for the mec2-1 strain (AID 157). The settings on record: S. cerevisiae mec2-1 strain, hits give high values. The method in brief: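 Cells of the genetically defined mec2-1 yeast strain are incubated with test compound. Inhibition of growth is calculated against vehicle-treated controls.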
Assay [3] can be described thus: NCI Yeast Anticancer Drug Screen. Data for the sgs1 mgt1 strain (AID 161).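 Also: 0% = growth of cultures given vehicle only.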 The settings on record: S. cerevisiae sgs1 mgt1 strain, hits give high values. The gist of the method:
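Mutant yeast exposed to compound; growth scored against vehicle-only wells.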

Assay [4] in a line: NCI Yeast Anticancer Drug Screen. Data for the cln2 rad14 strain (AID 165).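 Also: 0% = growth equal to vehicle treated cultures.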 The note with it: S. cerevisiae cln2 rad14 strain, hits give high values. The method in brief:
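The screen exposed genetically defined yeast (cln2 rad14) to test compounds and scored growth inhibition relative to vehicle-treated controls.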

Assay [5] in a line: NCI Yeast Anticancer Drug Screen. Data for the bub3 strain (AID 167). The note with it: S. cerevisiae bub3 mutant strain, hits give high values. The gist of the method: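 Compounds were applied to a genetically altered yeast strain carrying a cell-cycle control defect. Growth inhibition was scored against vehicle-treated controls.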
Assay [6] can be described thus: NCI Yeast Anticancer Drug Screen. Data for the mlh1 rad18 strain (AID 175). The note with it: S. cerevisiae mlh1 rad18 strain growth inhibition, hits give high values. The gist of the method: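 Compound-treated yeast growth, normalised to vehicle controls. Strain bears defined DNA repair mutations.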
[7] abbreviates: at 5.0 µM (retest, dose inferred, filed as 0.5).
The mark [8] stands for this setting: at 50.0 µM (retest, dose inferred, filed as 5.0).

As to `CCOC(=O)Nc1ccc(SCC2COC(Cn3ccnc3)(c3ccc(Cl)cc3Cl)O2)cc1` (stereo not given), the growth inhibition is 89% (active) in assay [1] (setting [7]); 91% (active) in assay [1] (setting [8]); 97% (active) in assay [1] (at 50.0 µM); 72% (active) in assay [2] (setting [7]); 93% (active) in assay [2] (setting [8]); 96.2% (active) in assay [2] (at 50.0 µM). The growth inhibition in assay [3] (setting [7]) was 84% (active); in assay [3] (setting [8]), 94% (active); in assay [3] (at 50.0 µM), 49.1%; in assay [4] (setting [7]), 60%; in assay [4] (setting [8]), 90% (active); in assay [4] (at 50.0 µM) it was 98% (active). The growth inhibition was 91% (active) in assay [5] (setting [7]); 93% (active) in assay [5] (setting [8]); 94.5% (active) in assay [5] (at 50.0 µM); 61% in assay [6] (setting [7]); 90% (active) in assay [6] (setting [8]); 95.2% (active) in assay [6] (at 50.0 µM).
With `CN/N=C(\C)C(CN1CCCCC1)C(C1=C(O)c2ccccc2OC1)c1ccccc1` (stereo not given), the growth inhibition in assay [1] (setting [7]) is 25%; in assay [1] (setting [8]), 25%; in assay [1] (at 50.0 µM), 69.8%; in assay [2] (setting [7]), 25%; in assay [2] (setting [8]), 25%; in assay [2] (at 50.0 µM) it was 57.6%. For the same compound, the growth inhibition in assay [3] (setting [7]) is 9%; in assay [3] (setting [8]) it was 9%; in assay [3] (at 50.0 µM), 78.7% (active); in assay [4] (setting [7]), -1%; in assay [4] (setting [8]) it was -1%; in assay [4] (at 50.0 µM), 66.7%. Also, the growth inhibition in assay [5] (setting [7]) was 10%; in assay [5] (setting [8]), 10%; in assay [5] (at 50.0 µM), 67.7%; in assay [6] (setting [7]) it was 25%; in assay [6] (setting [8]) it was 25%; in assay [6] (at 50.0 µM), 72% (active).
Regarding `O=C1CCC(C(c2ccccc2)(c2ccccc2)c2ccccc2)CC1=O` (stereo not given), the growth inhibition is 0% in assay [1] (setting [7]); 99% (active) in assay [1] (setting [8]); -11.1% in assay [1] (at 50.0 µM); -1% in assay [2] (setting [7]); 98% (active) in assay [2] (setting [8]); 16.9% in assay [2] (at 50.0 µM). The growth inhibition is 0% in assay [3] (setting [7]); 99% (active) in assay [3] (setting [8]); -5.2% in assay [3] (at 50.0 µM); -14% in assay [4] (setting [7]); 99% (active) in assay [4] (setting [8]); 22.5% in assay [4] (at 50.0 µM). For the same compound, the growth inhibition in assay [5] (setting [7]) was -3%; in assay [5] (setting [8]), 99% (active); in assay [5] (at 50.0 µM) it was 0.85%; in assay [6] (setting [7]), -1%; in assay [6] (setting [8]), 99% (active); in assay [6] (at 50.0 µM), -10.2%.
On to `Nc1c(NCc2ccccc2)ccc2ncccc12`, for which the growth inhibition in assay [1] (setting [7]) is -10%; in assay [1] (setting [8]), 93% (active); in assay [1] (at 50.0 µM), 95.2% (active); in assay [2] (setting [7]), -17%; in assay [2] (setting [8]), 97% (active); in assay [2] (at 50.0 µM) it was 93.4% (active). Besides, the growth inhibition in assay [3] (setting [7]) was -7%; in assay [3] (setting [8]) it was 94% (active); in assay [3] (at 50.0 µM), 93.2% (active); in assay [4] (setting [7]), -7%; in assay [4] (setting [8]), 71% (active); in assay [4] (at 50.0 µM), 96.4% (active). Further, the growth inhibition in assay [5] (setting [7]) was 2%; in assay [5] (setting [8]) it was 93% (active); in assay [5] (at 50.0 µM), 98% (active); in assay [6] (setting [7]) it was 6%; in assay [6] (setting [8]), 96% (active); in assay [6] (at 50.0 µM), 98.1% (active).
Take `O=[N+]([O-])c1cc(Cl)ccc1S(=O)(=O)c1ccccc1`: the growth inhibition in assay [1] (setting [7]) is -19%; in assay [1] (setting [8]), 75% (active); in assay [1] (at 50.0 µM) it was 77.2% (active); in assay [2] (setting [7]), -31%; in assay [2] (setting [8]), 30%; in assay [2] (at 50.0 µM) it was 62.1%. For the same compound, the growth inhibition in assay [3] (setting [7]) was -7%; in assay [3] (setting [8]), 57%; in assay [3] (at 50.0 µM), 78.8% (active); in assay [4] (setting [7]) it was 22%; in assay [4] (setting [8]) it was 40%; in assay [4] (at 50.0 µM), 47.5%. Further, the growth inhibition was -13% in assay [5] (setting [7]); 79% (active) in assay [5] (setting [8]); 76.6% (active) in assay [5] (at 50.0 µM); -25% in assay [6] (setting [7]); 75% (active) in assay [6] (setting [8]); 79.7% (active) in assay [6] (at 50.0 µM).
Turning to `O=C(NNc1ccccc1)c1ccc([N+](=O)[O-])cc1`, the growth inhibition in assay [1] (setting [7]) is 31%; in assay [1] (setting [8]), 95% (active); in assay [1] (at 50.0 µM), 99% (active); in assay [2] (setting [7]) it was 10%; in assay [2] (setting [8]) it was 96% (active); in assay [2] (at 50.0 µM), 99.2% (active). In addition, the growth inhibition in assay [3] (setting [7]) was 34%; in assay [3] (setting [8]), 97% (active); in assay [3] (at 50.0 µM), 99% (active); in assay [4] (setting [7]) it was 20%; in assay [4] (setting [8]), 96% (active); in assay [4] (at 50.0 µM), 92% (active). Also, the growth inhibition is 25% in assay [5] (setting [7]); 96% (active) in assay [5] (setting [8]); 99.6% (active) in assay [5] (at 50.0 µM); 32% in assay [6] (setting [7]); 97% (active) in assay [6] (setting [8]); 98.7% (active) in assay [6] (at 50.0 µM).
Regarding `CC(C)C1(C)C(C#N)(C#N)C1(C#N)C#N`, the growth inhibition in assay [1] (setting [7]) is -94%; in assay [1] (setting [8]) it was 94% (active); in assay [1] (at 50.0 µM) it was 79.8% (active); in assay [2] (setting [7]) it was -35%; in assay [2] (setting [8]) it was 92% (active); in assay [2] (at 50.0 µM), 91.5% (active). Besides, the growth inhibition was -46% in assay [3] (setting [7]); 90% (active) in assay [3] (setting [8]); 95.5% (active) in assay [3] (at 50.0 µM); -46% in assay [4] (setting [7]); 22% in assay [4] (setting [8]); 48.4% in assay [4] (at 50.0 µM). Further, the growth inhibition in assay [5] (setting [7]) is -39%; in assay [5] (setting [8]) it was 91% (active); in assay [5] (at 50.0 µM), 92% (active); in assay [6] (setting [7]), -77%; in assay [6] (setting [8]), 94% (active); in assay [6] (at 50.0 µM), 95.8% (active).
Regarding `O=c1cccccc1[O-].O=c1cccccc1[O-].O=c1cccccc1[O-].[Nd+3]`, the growth inhibition is 11% in assay [1] (setting [7]); 11% in assay [1] (setting [8]); 91.9% (active) in assay [1] (at 50.0 µM); 20% in assay [2] (setting [7]); 20% in assay [2] (setting [8]); 91% (active) in assay [2] (at 50.0 µM). For the same compound, the growth inhibition in assay [3] (setting [7]) was 15%; in assay [3] (setting [8]), 15%; in assay [3] (at 50.0 µM), 89.3% (active); in assay [4] (setting [7]) it was 3%; in assay [4] (setting [8]), 3%; in assay [4] (at 50.0 µM), 80.9% (active). Also, the growth inhibition was 9% in assay [5] (setting [7]); 9% in assay [5] (setting [8]); 92.5% (active) in assay [5] (at 50.0 µM); 13% in assay [6] (setting [7]); 13% in assay [6] (setting [8]); 87.2% (active) in assay [6] (at 50.0 µM).
With `O=C(c1ccccc1)c1ccc(Cl)cc1`, the growth inhibition in assay [1] (setting [7]) was -1%; in assay [1] (setting [8]) it was -16%; in assay [1] (at 50.0 µM), 66.2%; in assay [2] (setting [7]), -3%; in assay [2] (setting [8]), -5%; in assay [2] (at 50.0 µM), 37.4%. Moreover, the growth inhibition in assay [3] (setting [7]) is 2%; in assay [3] (setting [8]), 4%; in assay [3] (at 50.0 µM), 74.2% (active); in assay [4] (setting [7]) it was 1%; in assay [4] (setting [8]), 2%; in assay [4] (at 50.0 µM), -3%. In addition, the growth inhibition in assay [5] (setting [7]) was -42%; in assay [5] (setting [8]) it was 0%; in assay [5] (at 50.0 µM), 73.8% (active); in assay [6] (setting [7]), 1%; in assay [6] (setting [8]), 2%; in assay [6] (at 50.0 µM), 81.5% (active).
With `Cc1cc(NCCO)nc2c1ccc1ccccc12`, the growth inhibition is 5% in assay [1] (setting [7]); 9% in assay [1] (setting [8]); 53.9% in assay [1] (at 50.0 µM); 3% in assay [2] (setting [7]); -2% in assay [2] (setting [8]); 35.6% in assay [2] (at 50.0 µM). Moreover, the growth inhibition in assay [3] (setting [7]) was 3%; in assay [3] (setting [8]), 16%; in assay [3] (at 50.0 µM), 46%; in assay [4] (setting [7]), -2%; in assay [4] (setting [8]), 23%; in assay [4] (at 50.0 µM), 16.6%. For the same compound, the growth inhibition was -3% in assay [5] (setting [7]); 16% in assay [5] (setting [8]); 19% in assay [5] (at 50.0 µM); 2% in assay [6] (setting [7]); 28% in assay [6] (setting [8]); 61.2% in assay [6] (at 50.0 µM).
